Assay [1] deals with T1, GST-Nv-NF-kB (Ser allele) (Nematostella vectensis, UniProt A7UNT2 2-411).
T1 sequence: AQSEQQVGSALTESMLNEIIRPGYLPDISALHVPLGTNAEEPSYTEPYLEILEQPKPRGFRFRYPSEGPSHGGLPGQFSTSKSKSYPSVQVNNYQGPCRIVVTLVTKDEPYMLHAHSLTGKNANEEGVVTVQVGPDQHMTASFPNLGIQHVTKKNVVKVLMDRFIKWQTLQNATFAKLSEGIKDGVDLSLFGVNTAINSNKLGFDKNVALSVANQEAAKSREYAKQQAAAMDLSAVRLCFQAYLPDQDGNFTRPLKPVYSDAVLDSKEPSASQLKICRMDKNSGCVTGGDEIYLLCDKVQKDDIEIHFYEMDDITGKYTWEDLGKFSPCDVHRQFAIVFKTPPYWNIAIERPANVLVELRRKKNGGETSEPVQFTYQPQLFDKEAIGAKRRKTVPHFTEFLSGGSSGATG
In words: protein-binding microarray (PBM); PBM: ~300 nM protein, 6 mM HEPES pH 7.8, 80 mM KCl, 0.5 mM EDTA, 0.5 mM EGTA, 6% glycerol, 35 ng/ul poly-dIdC, 1% milk, 1 h, room temperature; Ap Aiptasia and Nv Nematostella (sea anemones) / Co Capsaspora / Aq Amphimedon (sponge) / Dm Drosophila / Hu human; RHD is the Rel homology domain; high values mean tight binding. The settings on record: dsDNA, one strand shown.

A further assay has as its target GST-Hu-p50 (Homo sapiens, UniProt P19838 7-356). The description is as above. The settings on record: dsDNA, one strand shown.

GST-Hu-p50, sequence (P19838 7-356): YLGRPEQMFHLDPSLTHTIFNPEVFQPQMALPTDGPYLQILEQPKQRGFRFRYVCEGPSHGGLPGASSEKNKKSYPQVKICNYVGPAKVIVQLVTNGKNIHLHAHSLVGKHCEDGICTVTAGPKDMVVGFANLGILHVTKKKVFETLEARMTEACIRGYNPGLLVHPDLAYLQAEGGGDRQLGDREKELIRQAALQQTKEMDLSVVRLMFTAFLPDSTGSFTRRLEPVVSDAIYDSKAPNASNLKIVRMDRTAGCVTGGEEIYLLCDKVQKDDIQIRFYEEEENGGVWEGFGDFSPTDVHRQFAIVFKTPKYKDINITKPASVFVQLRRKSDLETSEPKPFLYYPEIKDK

Take “CCGATTAACATCAGGGGGTATACTGATGTTAATCGGGTCTTGATTCGCTTGACGCTGCTG”: the binding signal in assay [1] is 4.26 z-score; with GST-Hu-p50, 3.99 z-score.

In the case of “CCGATTAACATCAGGGAATTCACTGATGTTAATCGGGTCTTGATTCGCTTGACGCTGCTG”, the binding signal in assay [1] stood at 4.73 z-score; with GST-Hu-p50, 4.11 z-score.

As for “CCGATTAACATCACAAAACTCCCTGATGTTAATCGGGTCTTGATTCGCTTGACGCTGCTG”, the binding signal in assay [1] was 6.52 z-score; with GST-Hu-p50, 4.95 z-score.

Consider “CCGATTAACATCAGGAGTCCCCATGATGTTAATCGGGTCTTGATTCGCTTGACGCTGCTG”, for which the binding signal in assay [1] was found to be 4.11 z-score; with GST-Hu-p50 it was 4.86 z-score.

On to “CCGATTAACATCATTTCCCTTGATGATGTTAATCGGGTCTTGATTCGCTTGACGCTGCTG”, for which the values for the binding signal (in assay [1]; with GST-Hu-p50) were 3.44 z-score and 2.51 z-score, respectively.

Turning to “CCGATTAACATCAGGATTTTACCTGATGTTAATCGGGTCTTGATTCGCTTGACGCTGCTG”, the values for the binding signal (in assay [1]; with GST-Hu-p50) were 3.67 z-score and 2.65 z-score, respectively.

Regarding “CCGATTAACATCACTTGGGAAACTGATGTTAATCGGGTCTTGATTCGCTTGACGCTGCTG”, the figures for the binding signal (in assay [1]; with GST-Hu-p50) were 2.07 z-score and 1.38 z-score, respectively.

On to “CCGATTAACATCAGGGGGATGTATGATGTTAATCGGGTCTTGATTCGCTTGACGCTGCTG”, for which the binding signal in assay [1] is 5.85 z-score; with GST-Hu-p50 it was 4.84 z-score.

Regarding “CCGATTAACATCAGAACATTCCCTGATGTTAATCGGGTCTTGATTCGCTTGACGCTGCTG”, the values for the binding signal (in assay [1]; in the assay with GST-Hu-p50) were 3.49 z-score and 3.65 z-score, respectively.

As for “CCGATTAACATCACGGGGAGTCCTGATGTTAATCGGGTCTTGATTCGCTTGACGCTGCTG”, the binding signal came out at 4.29 z-score in assay [1] and 3.39 z-score in the assay with GST-Hu-p50.

As for “CCGATTAACATCAGCGAATTCCCTGATGTTAATCGGGTCTTGATTCGCTTGACGCTGCTG”, the binding signal was 4.46 z-score in assay [1] and 3.28 z-score with GST-Hu-p50.

“CCGATTAACATCAAGTATTTCCCTGATGTTAATCGGGTCTTGATTCGCTTGACGCTGCTG”: the binding signal in assay [1] came out at 5.24 z-score; with GST-Hu-p50, 3.64 z-score.

As to “CCGATTAACATCAGGGAAAGGAATGATGTTAATCGGGTCTTGATTCGCTTGACGCTGCTG”, the binding signal in assay [1] stood at 2.07 z-score; with GST-Hu-p50 it was 1.29 z-score.

For “CCGATTAACATCAGGAATATACCTGATGTTAATCGGGTCTTGATTCGCTTGACGCTGCTG”, the results for the binding signal (in assay [1]; with GST-Hu-p50) were 1.48 z-score and 1.06 z-score, respectively.

Consider “CCGATTAACATCAACACCCCCCCTGATGTTAATCGGGTCTTGATTCGCTTGACGCTGCTG”, for which the binding signal in assay [1] was 3.82 z-score; with GST-Hu-p50, 3.88 z-score.

As for “CCGATTAACATCAGGGGTAAAACTGATGTTAATCGGGTCTTGATTCGCTTGACGCTGCTG”, the binding signal in assay [1] turned out to be 3.62 z-score; with GST-Hu-p50, 3.28 z-score.

With “CCGATTAACATCAGGGAAAATGATGATGTTAATCGGGTCTTGATTCGCTTGACGCTGCTG”, the binding signal in assay [1] amounted to 6.52 z-score; with GST-Hu-p50 it was 2.44 z-score.

Take “CCGATTAACATCAGGGGGCAAGATGATGTTAATCGGGTCTTGATTCGCTTGACGCTGCTG”: the binding signal in assay [1] was 1.92 z-score; in the assay with GST-Hu-p50, 2.2 z-score.

On to “CCGATTAACATCAAGGATTTCCCTGATGTTAATCGGGTCTTGATTCGCTTGACGCTGCTG”, for which the binding signal in assay [1] amounted to 6.13 z-score; with GST-Hu-p50, 4.33 z-score.

Take “CCGATTAACATCACGGAATTACCTGATGTTAATCGGGTCTTGATTCGCTTGACGCTGCTG”: the binding signal was determined as 3.86 z-score in assay [1] and 2.38 z-score with GST-Hu-p50.

Turning to “CCGATTAACATCAGGGATTCTCATGATGTTAATCGGGTCTTGATTCGCTTGACGCTGCTG”, the binding signal in assay [1] was 1.71 z-score; with GST-Hu-p50, 1.91 z-score.

In the case of “CCGATTAACATCACGGAAGTCCCTGATGTTAATCGGGTCTTGATTCGCTTGACGCTGCTG”, the binding signal in assay [1] came out at 5.32 z-score; with GST-Hu-p50, 4.43 z-score.

Regarding “CCGATTAACATCAATATTTCCCATGATGTTAATCGGGTCTTGATTCGCTTGACGCTGCTG”, the results for the binding signal (in assay [1]; with GST-Hu-p50) were 3.55 z-score and 3.27 z-score, respectively.

For the sequence “CCGATTAACATCACTTTACCCCCTGATGTTAATCGGGTCTTGATTCGCTTGACGCTGCTG”, the results for the binding signal (in assay [1]; with GST-Hu-p50) were 4.4 z-score and 3.42 z-score, respectively.

“CCGATTAACATCAGGGGGAGAGATGATGTTAATCGGGTCTTGATTCGCTTGACGCTGCTG”: the binding signal in assay [1] was 4.36 z-score; in the assay with GST-Hu-p50, 4.17 z-score.

Consider “CCGATTAACATCACCCGCTTTATTGATGTTAATCGGGTCTTGATTCGCTTGACGCTGCTG”, for which the figures for the binding signal (in assay [1]; with GST-Hu-p50) were 1.21 z-score and 1.46 z-score, respectively.

As for “CCGATTAACATCAGAGAAACCCCTGATGTTAATCGGGTCTTGATTCGCTTGACGCTGCTG”, the values for the binding signal (in assay [1]; with GST-Hu-p50) were 4.24 z-score and 5.09 z-score, respectively.

As for “CCGATTAACATCACGTTCCCCCCTGATGTTAATCGGGTCTTGATTCGCTTGACGCTGCTG”, the binding signal in assay [1] was 5.78 z-score; with GST-Hu-p50, 5.15 z-score.

As for “CCGATTAACATCAGAAAATGCCCTGATGTTAATCGGGTCTTGATTCGCTTGACGCTGCTG”, the values for the binding signal (in assay [1]; with GST-Hu-p50) were 1.55 z-score and 2.79 z-score, respectively.

For the sequence “CCGATTAACATCAATCGTCCCCCTGATGTTAATCGGGTCTTGATTCGCTTGACGCTGCTG”, the binding signal came to 4.3 z-score in assay [1] and 3.44 z-score with GST-Hu-p50.

“CCGATTAACATCACCAGTTTCCCTGATGTTAATCGGGTCTTGATTCGCTTGACGCTGCTG”: the binding signal in assay [1] worked out at 4.89 z-score; in the assay with GST-Hu-p50, 2.39 z-score.

With “CCGATTAACATCACCCATCCCCCTGATGTTAATCGGGTCTTGATTCGCTTGACGCTGCTG”, the binding signal in assay [1] worked out at 4.96 z-score; with GST-Hu-p50 it was 4.2 z-score.

With “CCGATTAACATCAAATCATCCCCTGATGTTAATCGGGTCTTGATTCGCTTGACGCTGCTG”, the results for the binding signal (in assay [1]; with GST-Hu-p50) were 6.16 z-score and 4.63 z-score, respectively.

The values are drawn from article PMC5700166.
